Data from PubChem BioAssay AID720518 (National Center for Advancing Translational Sciences (NCATS), 2013).
Records with an inconclusive call do not appear. Where a call stands in place of a potency, no number is given. Calls of active or inactive are those of the source. The call rests on the fitted dose curve.

Assay: qHTS for Inhibitors of Cell Surface uPA Generation: Wild-type Protective Antigen (WT-PrAg) Counterscreen for Cherry-picked Compounds
Conditions: cells, WT protective antigen toxicity counterscreen; series mostly up to 115 µM

| SMILES | Potency |
| --- | --- |
| COc1ccc(C2NC(=O)CCC2[N+](=O)[O-])c(OC)c1OC (stereo not given) | inactive |
| CCOC(=O)C1CCCN(CC(=O)Nc2ccc(C(=O)Nc3ccccc3OC)cc2)C1 (stereo not given) | inactive |
| CCN(CC)S(=O)(=O)c1ccc(C(=O)Nc2nnc(COC)o2)cc1 | inactive |
| Cc1cc(C)n2nc(CNS(=O)(=O)c3ccc(F)c(C)c3)nc2n1 | inactive |
| C=CCOC(=O)C1=C(C)NC(C)=C(C(=O)OCC=C)C1c1cn(-c2ccccc2)nc1-c1ccco1 | inactive |
| CCC(C)Nc1cc(C)nc2ncnn12 (stereo not given) | inactive |
| COc1ccc(C(=O)NCCOC(C)C)cc1OC1CCN(C(C)=O)CC1 | inactive |
| CCSC1=NCCN1S(=O)(=O)c1ccc(Cl)cc1 | inactive |
| CCN(CC)c1c([N+](=O)[O-])c(=O)sc2ccccc12 | inactive |
| O=C1CC(/C=C/c2ccc(Cl)cc2)=Nc2ccccc2N1 | inactive |
| O=C(C1CCCCN1S(=O)(=O)c1ccc(F)cc1)N1CCN(c2ccccc2F)CC1 (stereo not given) | inactive |
| Cc1cc(C)cc(S(=O)(=O)c2cn(C)c3cc(N4CCN(C)CC4)c(F)cc3c2=O)c1 | inactive |
| CC(C)C(=O)Nc1nnc(SCc2cccc(F)c2)s1 | inactive |
| COc1ccc(-c2sc3ccccc3c2C#CCO)cc1 | inactive |
| O=S(=O)(c1ccc2nc(N3CCN(c4ccccc4)CC3)ccc2c1)N1CCCCC1 | inactive |
| COc1cccc(C(=O)Cn2c(NCCCO)nc3ccccc32)c1 | inactive |
| CCNc1nc(Nc2ccc(C)c(Cl)c2)c2cnn(C)c2n1 | inactive |
| Cc1ccc(C)c(NC(=O)CCN2CCN(c3ccccc3F)CC2)c1 | inactive |
| CCN(CC(=O)Nc1c(F)cccc1F)C(=O)c1ccc(-c2ccc(C(C)=O)cc2)o1 | inactive |
| O=C(CN1CCCC1)Nc1cccc(Cl)c1Cl | inactive |

| SMILES | Potency |
| --- | --- |
| COc1ccc(NS(=O)(=O)c2cc(NS(=O)(=O)c3cc(C(=O)O)ccc3OC)ccc2C)cc1 | inactive |
| Cc1ccc(C(=O)NC(=S)Nc2ccc3[nH]c(=O)[nH]c3c2)c(C)c1 | inactive |
| COc1ccc2c(ccn2S(=O)(=O)c2ccccc2)c1 | inactive |
| CCCCn1c(=NC(=O)c2ccco2)c(C(=O)OCC)cc2c(=O)n3cccc(C)c3nc21 | inactive |
| CC1(c2cccc([N+](=O)[O-])c2)CC(C)(C)N(C(=O)c2ccccc2)c2ccccc21 (stereo not given) | inactive |
| Cc1cc(C)n2c(SCC#N)nnc2n1 | inactive |
| O=C(Cc1n[nH]c(=O)c2ccccc12)Nc1cccc(S(=O)(=O)N2CCCCCC2)c1 | inactive |
| CC(=O)N1CCN(C(=O)CSc2cc(C)c(Br)cc2C)CC1 | inactive |
| Cc1ccc(C)c(-c2ccc(=O)n(Cc3c(F)cccc3Cl)n2)c1 | inactive |
| O=C(NC[C@H]1CCCO1)c1cccc2c1C(=O)c1ccc(-c3ccc(F)cc3OCc3ccccc3)cc1S2(=O)=O | inactive |
| C[C@H]([C@H](O)c1ccccc1)N(C)C(=O)CN | inactive |
| CCNC(=S)NNC(=O)c1ccncc1 | inactive |
| CCOC(=O)c1c(C)oc2ccc(OC(=O)COc3c(F)c(F)c(F)c(F)c3F)cc12 | inactive |
| COc1ccc(C2C(C(=O)c3ccc(C)o3)=C(O)C(=O)N2CC2CCCO2)cc1OC (stereo not given) | inactive |
| COc1ccc(CN2CCN(Cc3ccc(C(F)(F)F)cc3)CC2)cc1 | inactive |
| O=C(COC(=O)/C=C/c1cccc(F)c1)Nc1ccccc1 | inactive |
| CCCN1CCN(CC(=O)Nc2nncs2)CC1 | inactive |
| CCOc1ccc(C(=O)NCCO)cc1 | inactive |
| c1csc(CN2CCOCC2)c1 | inactive |
| C[C@H](O)[C@@H]1C(=O)N2CCc3ccc(-c4cccc(F)c4)cc3[C@@H]2C[C@@H]1N(C)C(=O)C(C)(C)C | inactive |
